# Six1-Eya2 blk: blocks human Six1 binding to Eya2; AlphaScreen GST-Six1/His-Eya2 binding, biochemical; stronger effect = lower value; activity change, % (concentration not given with the values); 360,000 compounds, 0.56% hits; in the data active = activity change below about -65%; inconclusive = mostly about -30% to -63%
#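 AlphaScreen with GST-Six1 and His-Eya2 (5X mix: 250 nM and 500 nM), glutathione donor and nickel acceptor beads; buffer 50 mM Tris pH 8.0, 300 mM NaCl, 1 mM TCEP; 1 h at 37 C in the dark.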
# DT40 TDP1 CPT: growth inhibition of DT40 Tdp1-/-;hTDP1 cells with camptothecin (screen for TDP1 inhibitors); chicken DT40 Tdp1-/-;hTDP1 cells + 20 nM CPT, ATP luminescence, 48 h; Potency, µM (highest dose often 46.2 µM), usual class: inhibitors; 420,000 compounds, 12% hits; AID 686979; also: nearly all actives have a fitted effect of over 55% in size
#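 Cell growth measured by CellTiter-Glo luminescence after a minimum 48 h, 37 C compound exposure with 20 nM CPT in Tdp1-knockout DT40 cells stably expressing hTDP1, seeded 400/well; qHTS titration format.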
# IL1B secr inh: inhibitors of inflammasome signaling (IL-1 beta secretion); THP-1 LPS/ATP IL-1B secretion, AlphaLISA, 16 h; stronger effect = lower value; activity change, % at 57.5 µM; 360,000 compounds, 4.7% hits; AID 743279; in the data active = activity change below about -50%; inconclusive = mostly about -30% to -49%
#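 THP-1 cells pretreated 1 hr with compounds (up to 57.5 uM final), then stimulated with LPS (250 ng/mL final) plus ATP (1.25 mM final); secreted IL-1B measured by AlphaLISA after 16 hr, decreased signal indicating inhibition.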
# CtBP-E1A inh: blocks the CtBP interaction with E1A; activity change, % (no concentration beside the values); 340,000 compounds, 0.49% hits; AlphaScreen GST-E1A/His-CtBP binding, 1536-well; stronger effect = lower value; AID 651724; in the data active = activity change below about -65%; inconclusive = mostly about -30% to -63%
#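 AlphaScreen with 125 nM GST-E1A and 125 nM His-CtBP (5X stocks) in Tris pH 8.0, 300 mM NaCl, BSA, Tween 20, TCEP. Compounds preincubated 2 h at 37 deg C, then glutathione donor/nickel acceptor beads added for 1 h at 37 deg C in dark.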
# DT40 TDP1 no CPT: qHTS for Inhibitors of human tyrosyl-DNA phosphodiesterase 1 (TDP1): qHTS in cells in absence of CPT; Potency, µM (highest dose often 46.2 µM), actives largely listed as inhibitors; 420,000 compounds, 15% hits; AID 686978, 2013; DT40 Tdp1-/- hTDP1 cells, no CPT, ATP luminescence, 48 h; also: nearly all actives have a fitted effect of over 55% in size
#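 Chicken DT40 Tdp1-/- cells complemented with human TDP1, screened without camptothecin (DMSO vehicle only), 400 cells/well. Compounds pin-transferred, cells incubated at 37 °C for at least 48 hr. Growth read as ATP-dependent luminescence (CellTiter-Glo, 30 min at RT).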
# TDP1 block: TDP1 (human) enzyme inhibition. AID 485290. recombinant TDP1, AlphaScreen DNA substrate cleavage. 350,000 compounds, 0.28% hits. Q9NUW8. Potency, µM (doses to about 130 µM), hits mostly inhibitors; also: nearly all actives have a fitted effect of over 40% in size
# Target sequence (Q9NUW8 whole entry, looked up): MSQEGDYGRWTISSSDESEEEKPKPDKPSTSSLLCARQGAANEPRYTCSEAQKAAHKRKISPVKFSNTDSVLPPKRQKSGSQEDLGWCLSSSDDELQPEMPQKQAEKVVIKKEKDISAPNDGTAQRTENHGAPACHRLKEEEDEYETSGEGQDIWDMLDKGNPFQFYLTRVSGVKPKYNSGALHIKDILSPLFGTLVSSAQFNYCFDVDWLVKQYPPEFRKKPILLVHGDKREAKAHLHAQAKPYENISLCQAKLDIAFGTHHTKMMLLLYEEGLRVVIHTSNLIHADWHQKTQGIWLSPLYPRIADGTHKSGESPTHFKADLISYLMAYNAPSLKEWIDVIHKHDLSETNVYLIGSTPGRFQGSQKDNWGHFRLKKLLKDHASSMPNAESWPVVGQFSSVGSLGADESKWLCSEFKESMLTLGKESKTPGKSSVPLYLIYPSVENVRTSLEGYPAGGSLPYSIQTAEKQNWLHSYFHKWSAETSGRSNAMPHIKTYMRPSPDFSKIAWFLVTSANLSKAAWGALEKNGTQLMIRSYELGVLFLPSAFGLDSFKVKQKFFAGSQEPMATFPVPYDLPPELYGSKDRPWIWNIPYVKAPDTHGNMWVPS
#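 Steps: enzyme plus compound, 15 min RT; add biotin/phosphotyrosine-FITC oligonucleotide (15 nM final), react 5 min; add donor/acceptor beads (10 ug/ml final), 10 min; read AlphaScreen. Tdp1 at 1 nM final.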
# Hits are given with their value; - = inactive; ? = inconclusive; . = no result shown; [ ] = another dose, or the depositor's remark. An excerpt weighted towards active compounds, which were near 18% of everything screened. Unless noted, calls follow the shape of the dose curve; as a rule, active = well fitted curve in the direction sought with a large enough effect; inconclusive = small, poorly fitted or top-dose-only effect, or another doubt; inactive = no such curve, though single readings can be large; an effect the other way counts as inactive or inconclusive.
SMILES,Six1-Eya2 blk,DT40 TDP1 CPT,IL1B secr inh,CtBP-E1A inh,DT40 TDP1 no CPT,TDP1 block
Cc1c(C(=O)O)sc(S(=O)(=O)N2CCNCC2)c1C(=O)O,.,.,.,.,.,-
COc1ccc(OC)c2sc(N(CCCN(C)C)C(=O)c3ccco3)nc12,.,?,.,.,?,-
COc1ccccc1N(CC(=O)NCCSCc1ccccc1)S(C)(=O)=O,-,-,-,.,-,.
Cc1cccc(N(CC(=O)NCCSCc2ccc(Cl)cc2)S(C)(=O)=O)c1C,.,18.4µM,.,.,25.9µM,.
COc1cc(NC(=O)CSc2nc3c(c(=O)[nH]2)CCCC3)cc(OC)c1OC,-,-,-,-,-,-
Cc1nn(-c2ccccc2)cc1/C=N/NS(=O)(=O)c1ccccc1,-,-,-,-,-,-
Cc1cccc(N2CCN(C(=O)COc3ccc4ccc(=O)oc4c3)CC2)c1C,-,?,-,.,?,-
O=C(CSc1nnc(SCc2ccccc2)s1)N/N=C/c1c(Cl)cccc1Cl,-,?,-,-,?,-
O=C(O)c1ccccc1SCc1nc2ccccn2c1Br,-,-,-,.,-,-
CCCCC(=O)Nc1ccc(C(=O)OCc2cc(=O)n3nc(C4CC4)sc3n2)cc1,.,-,.,.,?,-
O=C(NCCc1ccccc1)c1ccc2c(c1)N(Cc1c(F)cccc1Cl)C(=O)CS2,.,15µM,.,.,9.2µM,-
CN1C2CCC1CC(NS(=O)(=O)c1cccc(C(F)(F)F)c1)C2 (configuration not stated),-,-,-76,-,-,-
O=C(O)c1ccc(N2C(=O)c3cccc4c(C(=O)O)ccc(c34)C2=O)cc1,-,-,-,-,-,2.8µM
Cc1ccc(-n2nnc3c(SCC(=O)NCC4CCCO4)ncnc32)cc1 (configuration not stated),-,20.6µM,-55.6,-,11.6µM,-
CCC(NC(=O)Nc1cc(OC)ccc1OC)c1c(-n2cccc2)sc2c1CCN(CC)C2 (configuration not stated),.,?,.,.,23.1µM,-
Cc1cc(Nc2ccc(F)cc2F)nc(-n2nc(C)cc2C)n1,.,2.91µM,.,.,4.61µM,-
COc1cccc(-c2cc3c(c(OC)c2)OCCN(S(=O)(=O)c2ccccc2OC(F)(F)F)C3)n1,.,-[9.04 µM],.,.,-,.
Nc1nonc1-c1nc2ccccc2n1CC(=O)Nc1cccc(C(F)(F)F)c1,.,?,.,.,13µM,-
Nc1nonc1N/N=C\c1ccccc1,-,-,-,-,-,.
CCOC(=O)c1ccc(COC(=O)CNS(=O)(=O)c2ccccc2)cc1,-,-,-,.,-,.
COCCn1ccc2c(OCC(=O)Nc3ccccc3OC)cccc2c1=O,?,18.4µM,?,-,20.6µM,-
Nc1ccc2nc(-c3cccs3)[nH]c2c1,-,20.6µM,-,-,?,-
CC(=O)N1CCOc2ccc(S(=O)(=O)N3CCC(C(=O)Nc4cc(C)cc(C)c4)CC3)cc21,-,-,-,-,-,-
CCn1cc2nc(SCc3cccc(C)c3)n(CCc3ccccc3)c(=O)c2n1,.,23µM,.,.,?,-
CCN(C(=O)CSc1nccn1C)c1cccc2ccccc12,-,20.6µM,-,-,10.3µM,-
SMILES,Six1-Eya2 blk,DT40 TDP1 CPT,IL1B secr inh,CtBP-E1A inh,DT40 TDP1 no CPT,TDP1 block
Cc1ccc(/C=C/c2onc(C)c2S(=O)(=O)N2CCC(C(=O)N(CCC(C)C)Cc3ccco3)CC2)cc1,.,?,.,.,16µM,-
O=C(COc1ccccc1C(=O)Nc1ccccc1)Nc1ccccc1F,.,?,.,.,16µM,.
CCN(CC)CCSc1nc2c([nH]1)c(=S)n(C)c(=O)n2C,-,4.11µM,-,-,5.17µM,.
CC(=O)c1cccc(NC(=O)C2CCCN(c3nnc(-n4cccc4)s3)C2)c1 (configuration not stated),.,?,.,.,16µM,-
CC(C)(C)c1ccc(C(=O)NC(=S)Nc2sc3c(c2C#N)CCC3)cc1,-,?,?,-,?,-
CCN(CC)C(=O)N1CCC(NC(=O)c2ccc(C(C)(C)C)cc2)CC1,-,?,-,-,23µM,-
O/N=C/c1cn(-c2ccccc2)nc1-c1ccccc1,-,?,-,-,?,.
C/C(O)=C\c1nc2ccccc2oc1=O,-,10µM,-,-,7.3µM,-
CN(C)c1ncnc2ccc(-c3ccoc3)cc12,.,18.4µM,.,.,?,.
CCOC(=O)N1CCN(C(=O)c2cccc(N3C(=O)NC4CC3(C)Oc3ccc(Cl)cc34)c2)CC1 (configuration not stated),-,?,-,-,3.26µM,-
CC(=O)NCCNc1ncncc1-c1ccccc1C,.,-,.,.,-,.
CCc1ccc(-c2c(C)sc(NC(C)=O)c2C(N)=O)cc1,-,?,?,-,23.1µM,-
COc1ccc(OC)c(C2C(C(=O)c3ccccc3)=C(C)Nc3nc4ccccc4n32)c1 (configuration not stated),-,-,-,-,?,-
CCCCC(=O)N(C)c1c(CC)nc2c(OCCOC)cccn12,-,-,-,-,-,.
CSc1nnc(Cc2sc(-c3ccccc3)nc2-c2ccccc2)o1,-,?,-,-,?,-
CCOc1ccccc1N1CC(C(=O)Nc2ccc(S(=O)(=O)N3CCCCC3)cc2)CC1=O (configuration not stated),-,13µM,-,-,13µM,-
Cc1cccc(N2C(=O)c3cccc4c(N5CCCCC5)c([N+](=O)[O-])cc(c34)C2=O)c1C,-,?,-,-,?,-
NCCCN(Cc1ccc(Cl)c(Cl)c1)c1ccccn1,.,10µM,.,.,8.91µM,.
Cc1nc2c(-c3ccccc3)c(C)nn2c(C)c1CCC(=O)NCc1ccccc1Cl,.,-,.,.,?,-
COc1cc(C)c(S(=O)(=O)Nc2cccc(-c3ccc(N4CCCC4)nn3)c2)cc1C,.,?,.,.,-,-
O=c1[nH]c2ccc(S(=O)(=O)N3CCN(S(=O)(=O)c4c(F)cccc4F)CC3)cc2[nH]c1=O,.,.,.,.,.,45µM
